This is an account of results in PubChem BioAssay AID504700 (The Scripps Research Institute Molecular Screening Center, 2011).

Each structure is given as a SMILES string. The whole screen tested about 340,000 compounds, of which about 270 (0.079%) were called active. Many of the other results were omitted from the sample, so actives are more common in it than they were. A number with no mark means an inactive call.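 The calls were made as follows: active = activation above a cutoff set at the mean over all compounds plus 3 SD (cut at about 18% in these data); inactive = the rest.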

Chain of cAMP-dependent protein kinase catalytic subunit beta (Homo sapiens) + cAMP-dependent protein kinase type II-beta regulatory subunit (Homo sapiens) (P31323 whole entry, looked up, other chains not shown, the tested form may be a part): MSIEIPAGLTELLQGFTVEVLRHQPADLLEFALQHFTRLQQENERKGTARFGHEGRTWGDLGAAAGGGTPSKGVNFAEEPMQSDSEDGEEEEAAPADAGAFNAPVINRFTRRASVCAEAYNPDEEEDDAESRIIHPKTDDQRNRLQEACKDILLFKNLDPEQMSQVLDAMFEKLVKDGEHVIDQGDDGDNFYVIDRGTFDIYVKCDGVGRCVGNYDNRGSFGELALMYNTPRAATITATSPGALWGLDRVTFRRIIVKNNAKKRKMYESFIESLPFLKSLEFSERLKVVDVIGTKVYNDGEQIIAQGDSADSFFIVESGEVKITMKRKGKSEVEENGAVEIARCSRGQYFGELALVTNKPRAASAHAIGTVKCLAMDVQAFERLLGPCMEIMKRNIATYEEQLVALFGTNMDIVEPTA

The experiment has as its target cAMP-dependent protein kinase catalytic subunit beta (Homo sapiens) + cAMP-dependent protein kinase type II-beta regulatory subunit (Homo sapiens) (UniProt P22694+P31323). Briefly: activators of PKA-R2B holoenzyme, primary screen, biochemical, fluorescence polarization, Cy5-IP20, human (AID 504700).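 Also: higher means more holoenzyme dissociation and a rise in polarization.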 The conditions noted are these: PKA-R2B holoenzyme dissociation, at 11.4 µM, hits give high values, 0% DMSO only, 100% 113 µM cGMP, R2B truncated from residue 108, S112A mutant.
As to `COCOCCn1cc(CN2CCS(=O)(=O)N(Cc3ccc(-c4ccc(OC)cc4)cc3)C(CC(C)C)C2=O)nn1` (stereo not drawn), the activation was -14.1%.

`NC(=O)C1CCN(C(=O)c2ccc(C(F)(F)F)cc2)CC1`: the activation was -0.72%.

On to `C[C@@H]1CN([C@@H](C)CO)C(=O)CCCn2cc(nn2)CO[C@H]1CN(C)S(=O)(=O)c1ccc(-n2cccn2)cc1`, for which the activation is -4.5%.

`CCN(CC)C(=O)C1=C(C)N(Cc2ccc(F)cc2)C(=O)C(CC(=O)NCc2cccc3ccccc23)C1` (stereo not drawn): the activation is 1.37%.

As to `O=C(O)C1CCCN1c1nc(Cl)ccc1[N+](=O)[O-]` (stereo not drawn), the activation was 5.76%.

Regarding `CCOc1ccc(S(=O)(=O)NCCC(=O)NNC(=O)c2ccc(F)cc2)cc1`, the activation is -0.05%.

As to `CCCCN1C[C@H](c2ccc(Br)cc2)[C@@H](CC(=O)Nc2ccc(Br)cc2)C1=O`, the activation was 2.46%.

With `COc1ccc([N+](=O)[O-])cc1C1NN=C(c2cccc3ccccc23)S1` (stereo not drawn), the activation is 20.8% (active).

`O=C(NCCOc1ccccc1)N1[C@H]2CC[C@@H]1C=C(c1ccc(F)cc1OCc1ccccc1)C2`: the activation was -0.02%.

For the compound `CC(C)C1CCN(C(=O)C2CCC(=O)N(C3CCCCCC3)C2)CC1` (stereo not drawn), the activation was -0.9%.

Regarding `COc1cccc(Nc2nnc(SCC(=O)N3CC(=O)Nc4ccccc43)s2)c1`, the activation is -4.91%.

Take `Cc1ccc(S(=O)(=O)N2CCCCC2)cc1NC(=O)CCNC(=O)c1ccccc1Cl`: the activation was 16.1%.

Regarding `CN(Cc1ccccc1)C(=O)CCC1CCN(C(=O)c2ccco2)CC1`, the activation is 2.88%.

`Cc1cn([C@H]2C[C@H](O)[C@@H](CNC(=O)[C@H](N)Cc3cccnc3)O2)c(=O)[nH]c1=O`: the activation is 3.26%.

Regarding `CSc1ncccc1C(=O)N1CCCC(Nc2ccc(F)c(F)c2)C1` (stereo not drawn), the activation was -3.17%.

As to `Cc1ccn2c(-c3csc(Nc4ccc(C(=O)O)cc4)n3)c(C)nc2c1`, the activation is -9.54%.

On to `C[C@H]1Cn2cnc(C(=O)N[C@H](C)c3ccccc3)c2C(=O)N1`, for which the activation is 1.6%.

For `CCCCN(C(C)=O)c1ccc2c(c1)C1CC2CCN1Cc1ccccc1` (stereo not drawn), the activation was 2.7%.

With `O=NN(CCCl)C(=O)NCCc1cccc[n+]1[O-]`, the activation was -9.83%.

As for `COc1ccc(-c2ccc(CN3C(CC(C)C)C(=O)N(Cc4cn(CC5CCCCC5)nn4)CCS3(=O)=O)cc2)cn1` (stereo not drawn), the activation is 5.33%.

Turning to `CSc1ncnc2c1ncn2CCCNCc1cccs1`, the activation was 2.56%.

Take `O=C(CC(CC(=O)c1ccccc1)c1ccco1)c1ccccc1`: the activation is -2.04%.

`O=S(=O)(NCCNS(=O)(=O)c1ccccc1)c1ccccc1`: the activation was 21.6% (active).

Regarding `COc1ccc(-c2ccc3[nH]c4c(c3c2)CCN2C[C@H]3[C@H](C)ON(C)[C@H]3C[C@@H]42)cc1`, the activation is -1.96%.

On to `O=C(NCCS(=O)(=O)N1CCN(c2ccccc2)CC1)c1cc(=O)c2ccccc2o1`, for which the activation is -13.1%.

Regarding `CSc1ncnc2c1ncn2CCCNCC(C)c1ccccc1` (stereo not drawn), the activation is -3.46%.

For the compound `COc1cccc(OC)c1C(=O)N1CCN(Cc2ccccc2F)CC1`, the activation was -3.43%.

For `Cn1c(=O)cc(OCCCC(=O)N2CCN(Cc3ccc4c(c3)OCO4)CC2)c2ccccc21`, the activation was -7.18%.

As for `O=C(c1ccccc1)N1CCN(c2cc(-c3ccccc3)nc3cc(-c4cccc(Cl)c4)nn23)CC1`, the activation is -2.44%.

Turning to `N#CCSc1ccccc1NC(=O)CN1C(=O)NC(CCc2ccccc2)C1=O` (stereo not drawn), the activation is 0.61%.

As for `N#CCCN(C(=O)Nc1ccc(Cl)c(Cl)c1)C1CCCCC1`, the activation is 1.61%.

As for `C[C@H]1CN([C@@H](C)CO)C(=O)c2cc(-c3cccc(F)c3)cnc2O[C@@H]1CN(C)S(C)(=O)=O`, the activation was 4.49%.

In the case of `COc1ccc(Cn2c(=O)oc3ccccc32)cc1`, the activation was -4.8%.

On to `CCOc1cc(/C=N/NC(=O)c2ccncc2)cc(Br)c1O`, for which the activation was -1.34%.

With `CSC1=NN(c2ccccc2)CN(c2ccccc2)N1C`, the activation was 9.82%.

Regarding `O=c1[nH]c2ccccc2n1C1CCN(CCOc2ccccc2)CC1`, the activation is -11%.

Consider `O=C(OCc1cn([C@H]2C[C@H](c3ccccc3)N(C(=O)c3cccs3)C[C@@H]2O)nn1)c1ccccc1`, for which the activation was 4.15%.

In the case of `CC1=C(C(=O)N2CCOCC2)CC(CC(=O)NCC2CCCCC2)C(=O)N1Cc1ccc(F)cc1` (stereo not drawn), the activation was -0.55%.

Take `O=C(N=C1SC2CS(=O)(=O)CC2N1Cc1ccccc1)c1ccccc1` (stereo not drawn): the activation is 1.79%.

Take `Nc1cccc(OCCCCCOc2cccc(N)c2)c1`: the activation is 5.43%.

Regarding `C=CCn1nc(C(=O)OCC)cc1-c1sc(NC(=O)c2ccccc2)nc1C`, the activation was 4.98%.

Consider `Cc1ccc(-c2ccc(CN3C(C)C(=O)N(Cc4cn(CCC5OCCCO5)nn4)CCS3(=O)=O)cc2)cc1` (stereo not drawn), for which the activation is -0.73%.

On to `C[C@@H]1CN([C@H](C)CO)C(=O)CCCn2nncc2CO[C@@H]1CN(C)C(=O)OCc1ccccc1`, for which the activation was -4.31%.

As to `CCCc1c(C)nc2scc(-c3ccc(Cl)cc3)n2c1=O`, the activation was -2.72%.

On to `Cc1nn(Cc2ccccc2)c(C)c1C(=O)NCCN1C(=O)S/C(=C\c2ccc(F)cc2)C1=O`, for which the activation was -11.8%.

On to `C[C@H](CO)N1C[C@H](C)[C@H](CN(C)C(=O)Nc2ccc3c(c2)OCO3)Oc2ncc(Br)cc2C1=O`, for which the activation was 6.88%.

Turning to `C[C@H]1CN([C@@H](C)CO)C(=O)c2cc(Br)cnc2O[C@H]1CN(C)S(=O)(=O)c1cccs1`, the activation is -1.49%.

On to `C[C@H]1CN([C@@H](C)CO)C(=O)c2cc(C3=CCCCC3)cnc2O[C@@H]1CN(C)C(=O)Cc1ccccc1`, for which the activation is 4.23%.

As to `C[C@@H]1CN([C@@H](C)CO)C(=O)CCCn2nncc2CO[C@H]1CN(C)C(=O)Nc1ccc(C(F)(F)F)cc1`, the activation is -17.1%.

With `COc1ccc(C(CNC(=O)c2ccc(OCc3cscn3)cc2)N2CCCC2)cc1` (stereo not drawn), the activation is 3.82%.

For `CC(=O)NC(Cc1ccc(F)c(F)c1)C(=O)NC1CCN(C(=O)c2ccc(C)cc2)CC1` (stereo not drawn), the activation is -1.79%.

Regarding `O=C(CNC(=O)c1ccco1)OCC(=O)c1ccccc1`, the activation was 3.42%.

For `C[C@H]1Cn2cnc(C(=O)N[C@@H](Cc3c[nH]c4ccccc34)C(=O)OC(C)(C)C)c2C(=O)N1`, the activation is -2.27%.

In the case of `COC(=O)C[C@H]1C[C@@H]2c3cc(N(C)C)ccc3O[C@@H]2[C@H](CO)O1`, the activation was 5.15%.

Consider `CCN(CC(=O)Nc1ccc(NC(C)=O)cc1)C(=O)C1CC(=O)N(c2ccc3c(c2)OCCO3)C1` (stereo not drawn), for which the activation is 1.33%.

As for `CCCCCCNC(=O)O[C@H]1CN(C(=O)OC(C)C)N(C(=O)OC(C)C)[C@@H]2CN(S(=O)(=O)c3ccc(C)cc3)C[C@]12O`, the activation was -13.6%.

As to `COc1ccc(-c2cnc3c(c2)C(=O)N([C@H](C)CO)C[C@@H](C)[C@H](CN(C)Cc2ccccc2)O3)cc1`, the activation was 5.52%.

On to `CCCCN1C(=O)C(CC(=O)NCc2cccs2)CC(C(=O)N2CCOCC2)=C1C` (stereo not drawn), for which the activation was 3.17%.

For `CN1CCn2cnc(C(=O)NCC(=O)OC(C)(C)C)c2C1=O`, the activation was 6.86%.

Consider `COc1ncnc2c1ncn2CCCNCCN1CCOCC1`, for which the activation was 4.38%.

In the case of `CCOc1ccc(NS(=O)(=O)c2ccc(C(=O)NCC3CCCO3)cc2)cc1` (stereo not drawn), the activation was -2.2%.

Regarding `CCc1cc(-c2nnn(CCC3COCCO3)c2CC)ccc1-c1cn(Cc2ccc3ccccc3c2)nn1` (stereo not drawn), the activation was 2.92%.

With `COc1ccc([N+](=O)[O-])cc1NC(=O)C(C)OC(=O)C1c2ccccc2Oc2ccccc21` (stereo not drawn), the activation was -4.93%.

Regarding `COC(=O)C(Cc1c[nH]c2ccccc12)NC(=O)CCNC(=O)c1ccco1` (stereo not drawn), the activation was 7.88%.

`O=C(c1cccs1)N1C[C@H](n2cc(C3CC3)nn2)[C@@H](O)C[C@@H]1c1ccccc1`: the activation was 5.94%.

Take `Cc1ccc(C(=O)N[C@H](C(=O)N2CCN(c3ncccn3)CC2)C(C)C)cc1`: the activation was -3.29%.

For `Cc1ccc(-c2ccc(C3=CC(=O)CC(C)(C)C3=O)cc2)cc1`, the activation was 9.99%.

As to `COc1ccc(CC(NC(C)=O)C(=O)NC2CCN(C(=O)c3ccc(Cl)cc3)CC2)cc1` (stereo not drawn), the activation was 19.4% (active).

For the compound `Cc1sc2ncnc(SCC(=O)NC3CCS(=O)(=O)C3)c2c1C` (stereo not drawn), the activation is -9.19%.

Turning to `c1ccc(CNCc2ccc(CNCc3ccccc3)cc2)cc1`, the activation is -1.27%.

Regarding `COc1ccc(NC(=O)CN(C)C(=O)c2cc(C)oc2C)cc1`, the activation was 7.31%.

In the case of `COc1cccc(OCC(=O)NCCS(=O)(=O)N2CCN(c3ccccc3)CC2)c1`, the activation is 0.99%.

As to `COc1ccc(CC(NC(C)=O)C(=O)NC2CCN(C(=O)c3ccc(OC)c(OC)c3)CC2)cc1OC` (stereo not drawn), the activation was -5.58%.

In the case of `O=C(c1ncn2c1c(=O)[nH]c1ccccc12)N1CCc2ccccc2C1`, the activation is 0.26%.

Take `C[C@@H]1CN([C@H](C)CO)S(=O)(=O)c2ccc(C#C[C@@H](C)O)cc2O[C@@H]1CN(C)Cc1ccc(-c2ccccc2)cc1`: the activation is -12.3%.

For the compound `CN1OC[C@@H]2CN(C(=O)c3ccc(-c4ccccc4)cc3)[C@H](c3ccc(-c4cccc(F)c4)cc3)C[C@@H]21`, the activation was -8.75%.

For `COc1ccc(C(=O)CSc2nnc(NC(=O)C3CC(=O)N(c4cccc(OC)c4)C3)s2)cc1` (stereo not drawn), the activation was -12.2%.

Take `COc1ccc(N(CC(=O)NCc2ccc(F)cc2)C(=O)CCC(=O)Nc2nccs2)cc1`: the activation was -12.4%.

As to `Cc1sc2nc(-c3ccccc3F)oc(=O)c2c1C`, the activation is -7.56%.

`Cc1cc2c3ccccc3[nH]c(=O)n2n1`: the activation was -8.33%.

Take `CC(=O)Nc1c(-c2ccc(C)cc2)nc2ccc(Cl)cn12`: the activation was -8.99%.

With `C[C@H](CO)N1C[C@H](C)[C@@H](CN(C)S(=O)(=O)c2ccc(F)cc2)OCc2cnnn2CCCC1=O`, the activation is -2.57%.

`COc1cccc(C(=O)Nc2ccc3nc4n(c(=O)c3c2)CCCCC4)c1`: the activation is -0.66%.
